Test results as given in PubChem BioAssay AID1347146 (National Center for Advancing Translational Sciences (NCATS), 2019).
Where “and” joins values, the source holds several entries; their conditions need not be identical. Equal entries are not always repeated. Results filed as inconclusive are left out. Entries that show only a call come without a potency. Calls of active or inactive are those of the source. Calls come from the whole dose curve; as a rule, active = well fitted inhibition curve with a large enough effect; inconclusive = small, poorly fitted or top-dose-only effect; inactive = no such curve, though single readings can be large or run the other way.

biological target: Nicotinamide N-methyltransferase (Homo sapiens) (UniProt P40261); assay: qHTS Assay for Inhibitors of N-terminal methyltransferase 1 (NTMT1): NNMT MTaseGlo counterscreen assay; details: NNMT enzyme, MTase-Glo luminescence counterscreen; series mostly up to 57.1 µM
Summary of the method: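 Luminescent MTase-Glo read-out of SAH from nicotinamide methylation: 1 µM nicotinamide, 100 µM SAM, 125 nM NNMT, 30 min RT after ~15 min compound preincubation. Values normalized to no-enzyme/DMSO controls, Hill-fitted.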
Potency is the fitted concentration of half-maximal effect.

Sequence of Nicotinamide N-methyltransferase (Homo sapiens) (P40261 whole entry, looked up): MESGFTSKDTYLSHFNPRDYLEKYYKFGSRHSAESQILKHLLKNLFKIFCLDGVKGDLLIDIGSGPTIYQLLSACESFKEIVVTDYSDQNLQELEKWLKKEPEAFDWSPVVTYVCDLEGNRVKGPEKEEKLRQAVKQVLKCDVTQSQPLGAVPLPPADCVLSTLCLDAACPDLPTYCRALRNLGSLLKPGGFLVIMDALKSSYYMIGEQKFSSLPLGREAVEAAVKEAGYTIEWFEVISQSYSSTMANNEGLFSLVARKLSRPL

SMILES | Potency
NCCc1ccc(O)c(O)c1 | inactive
CCCCC#Cc1nc(NC)c2ncn([C@@H]3O[C@H](CO)[C@@H](O)[C@H]3O)c2n1 | inactive
OC[C@H]1O[C@@H](n2cnc3cncnc32)[C@H](O)[C@@H]1O | 11.2 µM (active)
COc1cc2nc(N3CCCN(C)CC3)nc(NC3CCN(Cc4ccccc4)CC3)c2cc1OC | inactive
Nc1nc(Cl)nc2c1ncn2[C@@H]1O[C@H](CO)[C@@H](O)[C@@H]1F | inactive
CCCCCCCCCCCCCCCCCC(=O)OC(CC(=O)O)C[N+](C)(C)C (configuration not stated) | inactive
O=c1[nH]c(=S)[nH]c(-c2ccccc2)c1Cc1c(O)ccc2ccccc12 | inactive
COc1ccc(C(=O)/C(Cc2cc(OC)c(OC)c(OC)c2)=C(\C(=O)O)c2ccc3c(c2)OCO3)cc1 | inactive
Cc1cccc(/C=C/c2ccccc2)n1 | inactive
OCC1OC(n2cnc3c(NCc4ccco4)ncnc32)C(O)C1O (configuration not stated) | inactive
S=C(Nc1ccccc1)Nc1nccs1 | inactive
Nc1ncnc2c1[nH]c(=S)n2C1OC(CO)C(O)C1O (configuration not stated) | inactive
Nc1nc(F)nc2c1ncn2[C@@H]1O[C@H](CO)[C@@H](O)[C@@H]1O | inactive
O=C1Nc2ccc(I)cc2/C1=C/c1cc(Br)c(O)c(Br)c1 | 25.1 µM (active)
CN1CCN(CCCN2c3ccccc3Sc3ccc(Cl)cc32)CC1 | inactive
Cc1cc(O)c2c(c1)C(=O)c1cc(O)cc(O)c1C2=O | inactive
Oc1ccc(C2CNCc3sccc32)cc1O (configuration not stated) | 35.5 µM (active)
O=C(/C=C/c1ccc(O)c(O)c1)OCCc1ccccc1 | inactive
Cc1nnc(SCC2=C(C(=O)O)N3C(=O)[C@@H](NC(=O)Cn4cnnn4)[C@H]3SC2)s1 | inactive

SMILES | Potency
C=CCN1CCc2c(cc(O)c(O)c2Cl)C(c2ccccc2)C1 (configuration not stated) | inactive
Oc1ccccc1O | inactive
O=c1c(-c2ccc(O)cc2)coc2cc(O)cc(O)c12 | inactive
CNC(=O)c1cnn(-c2nc(N)c3ncn([C@@H]4O[C@H](CO)[C@@H](O)[C@H]4O)c3n2)c1 | inactive
CC(C)COCC(CN(Cc1ccccc1)c1ccccc1)N1CCCC1 (configuration not stated) | inactive
Oc1cc(O)c2c(c1)O[C@H](c1ccc(O)c(O)c1)[C@@H](O)C2 | inactive
C[N+]1(C)CCC(OC(=O)C(c2ccccc2)c2ccccc2)CC1 | inactive
N#CC(C#N)=C(N)/C(C#N)=C/c1ccc(O)cc1 | inactive
N.N.N.N.N.N.N.N.N.N.N.N.N.N.O.O.[Ru+4].[Ru+5].[Ru+5] | inactive
[N-]=[N+]=Nc1nc2c(N)ncnc2n1C1OC(CO)C(O)C1O (configuration not stated) | inactive
CN(C)CCCN1c2ccccc2Sc2ccc(Cl)cc21 | inactive
CN(C)c1ccc(/C=C2\C(=O)Nc3ccccc32)cc1 | 10 µM (active)
COc1cc2c(NC3CCN(C)CC3)cc(N3CCCCN(C)CC3)cc2cc1OCCOCCN(C)C | inactive
C[C@H](Cc1ccc(O)c(O)c1)[C@@H](C)Cc1ccc(O)c(O)c1 | 22.4 µM (active) and 25.1 µM (active)
CC/C(=C(\c1ccccc1)c1ccc(OCCN(C)C)cc1)c1ccccc1 | inactive
NC[C@@H]1O[C@H](c2ccccc2)Cc2c1ccc(O)c2O | inactive
CC#C[C@]1(O)CC[C@H]2[C@@H]3CCC4=CC(=O)CCC4=C3[C@@H](c3ccc(N(C)C)cc3)C[C@@]21C | inactive
COc1cc2c(NC3CCN(CC4CCCCC4)CC3)nc(N3CCCCC3)nc2cc1OCCCN1CCCCC1 | inactive
